The results in this text go back to PubChem BioAssay (EPA / NIEHS).

For orientation: AC50 means the concentration at which the activity in the assay is half-maximal.

Activity calls are given as the source filed them. The calls were made as follows: active = hit-call score of the fitted dose curve at least 0.9, where 1 is the maximum; inactive = score below 0.9.

What all share (conditions): mRNA level, 48 h; actives raise or lower the signal
Read-out in assay [1]: Cytochrome P450 3A4 (Homo sapiens) (UniProt P08684)
The assay can be described thus: LTEA_HepaRG_CYP3A4: Life Technologies and Expression Analysis (LTEA) Assay for CYP3A4 using HepaRG (AID 2283487). In a few lines:
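In a human hepatic line (HepaRG), duplicate wells were treated 48 h with up to 100 uM chemical in half-log dilutions. Endpoint: CYP3A4 mRNA induction or loss relative to 0.5% DMSO vehicle, by qRT-PCR.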

Read-out in assay [2]: Early growth response protein 1 (EGR1) transcription factor, EGR1 (gene 1958)
In words: LTEA_HepaRG_EGR1: Life Technologies and Expression Analysis (LTEA) Assay for Early growth response protein 1 (EGR1) transcription factor using HepaRG (AID 2283490). In a few lines:
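EGR1 transcript levels quantified by qRT-PCR (Fluidigm arrays) against three housekeeping genes after 48 h chemical exposure of HepaRG cells. Eight-point half-log series topping at 100 uM, 0.5% DMSO vehicle, analyzed for gain or loss.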

Read-out in assay [3]: Ezrin (EZR), EZR (gene 7430)
In words: LTEA_HepaRG_EZR: Life Technologies and Expression Analysis (LTEA) Assay for Ezrin (EZR) using HepaRG (AID 2283491). In a few lines:
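Gain or loss of EZR mRNA is scored relative to 0.5% DMSO in human HepaRG cultures treated 48 h with test chemicals in duplicate, eight half-log concentrations from 100 uM.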

Read-out in assay [4]: Cytochrome P450 3A7 (Homo sapiens) (UniProt P24462)
The assay can be described thus: LTEA_HepaRG_CYP3A7: Life Technologies and Expression Analysis (LTEA) Assay for CYP3A7 using HepaRG (AID 2283492). In a few lines: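 Cells were thawed, plated, cultured 48 h, then treated for a further 48 h with chemicals (eight-point half-log series from 100 uM, 0.5% DMSO). RNA was isolated and CYP3A7 expression quantified by qRT-PCR normalised to ACTB, GAPDH and POLR2A.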

Read-out in the next assay: CYP3A5 (gene 1577)
The assay can be described thus: LTEA_HepaRG_CYP3A5: Life Technologies and Expression Analysis (LTEA) Assay for CYP3A5 using HepaRG (AID 2283493). In short, it runs like this: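 Readout was CYP3A5 mRNA by qRT-PCR. HepaRG cultures were exposed for 48 h in serum-free induction medium to chemicals at up to 100 uM, and responses were fitted in both directions relative to DMSO vehicle.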

Read-out in assay [5]: Fatty Acid-Binding Protein 1 (FABP1), FABP1 (gene 2168)
In words: LTEA_HepaRG_FABP1: Life Technologies and Expression Analysis (LTEA) Assay for Fatty Acid-Binding Protein 1 (FABP1) using HepaRG (AID 2283494). In short, it runs like this: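 FABP1 expression by TaqMan qRT-PCR, normalised to three housekeeping genes, in HepaRG cells after 48 h chemical treatment. Eight-point half-log series topping at 100 uM in 0.5% DMSO, duplicates; gain or loss fitted relative to vehicle.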

Read-out in assay [6]: Cytochrome P450 4A22 (Homo sapiens) (UniProt Q5TCH4)
The assay can be described thus: LTEA_HepaRG_CYP4A22: Life Technologies and Expression Analysis (LTEA) Assay for Cytochrome P450 4A22 (CYP4A22) using HepaRG (AID 2283495). In short, it runs like this: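 Cryopreserved HepaRG cells, plated and cultured 48 h, then switched to serum-free induction medium and treated 48 h (duplicates, up to 100 uM, half-log steps, 0.5% DMSO). Expression change of CYP4A22 was fitted bidirectionally against vehicle.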

Read-out in assay [7]: Cytochrome P450 7A1 (Homo sapiens) (UniProt P22680)
The assay can be described thus: LTEA_HepaRG_CYP7A1: Life Technologies and Expression Analysis (LTEA) Assay for Cytochrome P450 7A1 (CYP7A1) using HepaRG (AID 2283496). In short, it runs like this:
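Using 0.5% DMSO as vehicle and baseline, chemicals were tested in duplicate over an 8-point range from 100 uM on HepaRG cells for 48 h; qRT-PCR signals were normalised to ACTB, GAPDH and POLR2A.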

Read-out in assay [8]: Pro-epidermal growth factor (Homo sapiens) (UniProt P01133)
In words: LTEA_HepaRG_EGF: Life Technologies and Expression Analysis (LTEA) Assay for Epidermal growth factor (EGF) using HepaRG (AID 2283489). In a few lines:
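EGF expression changes in human HepaRG cells are scored by bidirectional fitting relative to 0.5% DMSO controls. Chemicals are tested at eight half-log concentrations up to 100 uM for 48 h in serum-free induction medium.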

Read-out in assay [9]: DNA damage-inducible transcript 3 (DDIT3), DDIT3 (gene 1649)
In words: LTEA_HepaRG_DDIT3: Life Technologies and Expression Analysis (LTEA) Assay for DNA damage-inducible transcript 3 (DDIT3) using HepaRG (AID 2283488). In a few lines: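 Eight-point concentration-response (100 uM highest, half-log dilutions) in HepaRG, 48 h, duplicate wells. Endpoint: qRT-PCR mRNA, normalized (ACTB, GAPDH, POLR2A), bidirectional fitting with DMSO as baseline.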

Chain of Cytochrome P450 3A4 (Homo sapiens) (P08684 whole entry, looked up): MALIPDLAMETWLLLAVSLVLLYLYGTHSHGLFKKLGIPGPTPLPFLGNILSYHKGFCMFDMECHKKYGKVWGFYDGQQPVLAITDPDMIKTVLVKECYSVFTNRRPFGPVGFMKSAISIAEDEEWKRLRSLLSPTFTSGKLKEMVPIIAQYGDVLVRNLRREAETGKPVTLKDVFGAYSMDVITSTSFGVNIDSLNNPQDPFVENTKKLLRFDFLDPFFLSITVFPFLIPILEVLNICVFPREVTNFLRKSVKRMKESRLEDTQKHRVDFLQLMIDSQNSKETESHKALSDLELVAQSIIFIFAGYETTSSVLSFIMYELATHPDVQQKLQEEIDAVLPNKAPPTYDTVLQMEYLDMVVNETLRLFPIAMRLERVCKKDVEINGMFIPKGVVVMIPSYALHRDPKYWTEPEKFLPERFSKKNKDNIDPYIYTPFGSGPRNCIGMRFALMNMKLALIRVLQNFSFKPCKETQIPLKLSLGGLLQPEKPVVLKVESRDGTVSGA
Chain of Cytochrome P450 3A7 (Homo sapiens) (P24462 whole entry, looked up): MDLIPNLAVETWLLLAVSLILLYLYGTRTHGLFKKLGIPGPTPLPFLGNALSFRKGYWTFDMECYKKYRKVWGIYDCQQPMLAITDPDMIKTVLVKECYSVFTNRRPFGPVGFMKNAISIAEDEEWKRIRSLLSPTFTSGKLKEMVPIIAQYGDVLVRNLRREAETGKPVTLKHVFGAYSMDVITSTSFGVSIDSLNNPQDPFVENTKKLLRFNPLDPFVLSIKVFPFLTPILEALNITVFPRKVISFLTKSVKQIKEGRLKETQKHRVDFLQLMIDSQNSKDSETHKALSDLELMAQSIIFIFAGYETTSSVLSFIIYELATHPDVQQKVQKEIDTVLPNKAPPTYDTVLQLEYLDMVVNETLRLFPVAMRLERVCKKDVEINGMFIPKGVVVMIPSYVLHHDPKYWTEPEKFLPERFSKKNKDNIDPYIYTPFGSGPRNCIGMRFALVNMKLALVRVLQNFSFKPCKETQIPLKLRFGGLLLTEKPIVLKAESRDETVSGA

`O=NO`: the result (in [1]; in assay [2]; in assay [3]; in assay [4]; with CYP3A5 (gene 1577); in assay [5]) was inactive. In addition, the result in assay [6] and in assay [7] was inactive.

Consider `O=C1NC(=O)C(c2ccccc2)(c2ccccc2)N1`, for which the compound was called inactive (in assay [8]; in [2]; in assay [3]; with CYP3A5 (gene 1577); in assay [7]). The results for the AC50 in [5] and in [6] were 17.9 µM (active) and 9.92 µM (active), respectively.

As for `COC(=O)CCCC(=O)OC`, the outcome (in assay [1]; in assay [2]; in [3]; in assay [4]; in the assay with CYP3A5 (gene 1577); in assay [5]) was inactive. Further, the result in assay [6] and in [7] was inactive.

For the compound `O=C1c2c(O)cccc2Cc2cccc(O)c21`, the compound was called inactive (in assay [1]; in assay [8]; in assay [2]; in assay [3]; in assay [4]; with CYP3A5 (gene 1577)). In addition, the compound was called inactive in [5], in assay [6] and in [7].

With `COC(=O)[C@H]1[C@H]2C[C@@H]3c4[nH]c5cc(OC)ccc5c4CCN3C[C@H]2C[C@@H](OC(=O)c2cc(OC)c(OC)c(OC)c2)[C@@H]1OC`, the AC50 in assay [8] was 42.2 µM (active); in [2], 64.2 µM (active); in assay [3], 8.38 µM (active).

Take `O=C1O[C@H]([C@H](O)CO)C(O)=C1O`: the compound was called inactive (in assay [1]; in assay [2]; in [3]; in assay [4]; in the assay with CYP3A5 (gene 1577); in assay [5]). For the same compound, the result in [6] and in [7] was inactive.

For the compound `CC(C)COC(=O)CCCCC(=O)OCC(C)C`, the compound was classed as inactive (in [1]; in assay [2]; in assay [3]; in [4]; in the assay with CYP3A5 (gene 1577); in assay [5]). In addition, the compound was called inactive in [6] and in assay [7].

For the compound `Cc1c(C)c2c(c(C)c1O)CCC(C)(COc1ccc(CC3SC(=O)NC3=O)cc1)O2` (configuration not stated), the compound was called inactive in assay [8], in [3] and in assay [5]. Moreover, the AC50 in assay [2] is 88.3 µM (active); with CYP3A5 (gene 1577) it was 15.8 µM (active); in [6] it was 25.8 µM (active); in assay [7], 92.7 µM (active).

Take `CN(C)C(=O)NC1(c2ccccc2)CCN(CCC[C@]2(c3ccc(Cl)c(Cl)c3)CCCN(C(=O)c3ccccc3)C2)CC1`: the AC50 was 18.1 µM (active) in [9]; 23.1 µM (active) in [2]; 23.4 µM (active) in [3]; 20.5 µM (active) in assay [5]; 23.7 µM (active) in [6]; 22.2 µM (active) in [7]. For the same compound, the call (in assay [8]; with CYP3A5 (gene 1577)) was inactive.

As for `O=[Si]=O`, the compound was classed as inactive (in assay [1]; in assay [2]; in assay [3]; in [4]; in the assay with CYP3A5 (gene 1577); in assay [5]).

For the compound `CC(=O)[C@@]1(O)CC[C@H]2[C@@H]3CCC4=CC(=O)CC[C@]4(C)[C@H]3CC[C@@]21C`, the call in [2], in assay [3] and in assay [5] was inactive.

Regarding `CCCCc1nc2cccnc2n1Cc1ccc(-c2ccccc2-c2nnn[nH]2)cc1`, the AC50 in assay [1] is 16 µM (active); in [4] it was 13.7 µM (active); in assay [7], 26.6 µM (active). For the same compound, the result (in assay [8]; in assay [2]; in [3]; in the assay with CYP3A5 (gene 1577); in assay [6]) was inactive.

For `CC(C)c1cccc(C(C)C)c1NC(=O)NS(=O)(=O)c1cc(C(C)(C)O)co1`, the figures for the AC50 in assay [1], in assay [5] and in assay [6] were 3.54 µM (active), 43.1 µM (active) and 31.6 µM (active), respectively. Also, the call (in [2]; in assay [3]; in [4]; in the assay with CYP3A5 (gene 1577); in assay [7]) was inactive.

On to `CS(=O)(=O)c1ccc([C@@H](C[C@H]2CCC(=O)C2)C(=O)Nc2cnccn2)cc1Cl`, for which the AC50 in assay [9] is 18.6 µM (active); in assay [8], 23.5 µM (active). Also, the result in assay [2], in assay [3] and in assay [5] was inactive.

For the compound `CCCCCCCC(=O)OC`, the compound was classed as inactive (in [1]; in assay [2]; in [3]; in [4]; with CYP3A5 (gene 1577); in assay [5]). Moreover, the result in assay [6] and in [7] was inactive.

In the case of `CCc1nc(N)nc(N)c1-c1ccc(Cl)cc1`, the compound was classed as inactive (in assay [2]; in assay [3]; in [4]; with CYP3A5 (gene 1577); in [5]). Besides, the values for the AC50 in assay [6] and in [7] were 60.7 µM (active) and 2.6 µM (active), respectively.

For the compound `O=C1OC(c2ccc(O)cc2)(c2ccc(O)cc2)c2ccccc21`, the outcome in assay [8], in assay [2], in assay [3], in [5] and in assay [6] was inactive. In addition, the figures for the AC50 (in the assay with CYP3A5 (gene 1577); in assay [7]) were 62.1 µM (active) and 50 µM (active), respectively.

Take `O=C(NS(=O)(=O)/C=C/c1cccs1)c1ccc(F)cc1Br`: the AC50 in assay [1] is 5.73 µM (active); in [4] it was 5.96 µM (active); in assay [5], 26.6 µM (active); in [7], 27.9 µM (active). The result (in [2]; in assay [3]; in the assay with CYP3A5 (gene 1577); in [6]) was inactive.

As for `O=C1CCCCC1`, the call (in [1]; in assay [2]; in [3]; in assay [4]; with CYP3A5 (gene 1577); in assay [5]) was inactive. In addition, the compound was classed as inactive in [6] and in assay [7].

For the compound `CN(C)CCCN1c2ccccc2Sc2ccc(Cl)cc21`, the AC50 in assay [9] was 61.3 µM (active); in assay [2], 88.2 µM (active); with CYP3A5 (gene 1577), 83.7 µM (active); in assay [5], 88.3 µM (active); in assay [7], 81.3 µM (active). Further, the outcome in assay [3], in [4] and in assay [6] was inactive.

For the compound `C=CCc1ccc(OC)c(OC)c1`, the outcome (in assay [1]; in [2]; in assay [3]; in assay [4]; with CYP3A5 (gene 1577); in assay [5]) was inactive. The outcome in assay [6] and in assay [7] was inactive.

On to `CSc1ccc(Oc2ccc(S(N)(=O)=O)cc2CN(C)C)cc1C`, for which the AC50 was 14 µM (active) in assay [1] and 85.1 µM (active) in assay [6]. In addition, the compound was called inactive (in assay [2]; in assay [3]; in [4]; with CYP3A5 (gene 1577); in assay [5]; in assay [7]).

In the case of `CC(C)c1cccc(C(C)C)c1`, the result (in assay [1]; in [2]; in assay [3]; in assay [4]; with CYP3A5 (gene 1577); in assay [5]) was inactive. In addition, the outcome in assay [6] and in [7] was inactive.

As to `Cc1ccc(-c2cc(C(F)(F)F)nn2-c2ccc(S(N)(=O)=O)cc2)cc1`, the AC50 in [9] is 68.8 µM (active); in the assay with CYP3A5 (gene 1577) it was 82 µM (active); in [5], 50 µM (active). In addition, the compound was called inactive in assay [2], in assay [3], in [6] and in assay [7].

In the case of `CC(C)NCC(O)c1ccc(O)c(O)c1` (configuration not stated), the call in [8], in assay [2] and in [6] was inactive. The AC50 is 1.8 µM (active) in assay [3], 0.153 µM (active) with CYP3A5 (gene 1577), 0.479 µM (active) in [5] and 0.212 µM (active) in assay [7].

For `Cn1cnc2c1c(=O)[nH]c(=O)n2C`, the outcome in assay [9], in assay [2], in [3] and in assay [5] was inactive.

As for `CCCCOC(=O)CCCCC(=O)OCCCC`, the call (in [1]; in assay [2]; in assay [3]; in assay [4]; with CYP3A5 (gene 1577); in assay [5]) was inactive. Also, the call in assay [6] and in assay [7] was inactive.
